Results reported in PubChem BioAssay (NCI).
About 83,000 compounds went through this panel and 20% of them were active in at least one assay; those are over-represented in the sample as a whole.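 48-hour exposure, single concentration, 96-well plates; percent growth endpoint where 0 means no net growth. Active: below 10.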 Calls of active or inactive are those of the source.

System: HCT-15 colon
Experiment: NCI-60 one-dose screen, 48 h (100 = growth as untreated, 0 = no growth, -100 = all killed)
Conditions: 10 µM unless noted

Structure (SMILES)	growth
Cc1ccc(-c2nc3ccccn3c2/C=C2/C(=O)Nc3cc(Cl)ccc32)cc1	53.3% (inactive)
CC(=O)[C@@H]1CC[C@]2(C(N)=O)CC[C@]3(C)[C@H](CC[C@@H]4[C@@]5(C)CCCNC(C)(C)[C@@H]5CC[C@]43C)[C@@H]12	70.7% (inactive)
CC(C)N1C(=O)S/C(=C2/SC(=O)N(C(C)C)C2=O)C1=O	95.9% (inactive)
NS(=O)(=O)c1ccc(CCN2C(=O)C3C(C2=O)C2(Cl)C(Cl)=C(Cl)C3(Cl)C2(Cl)Cl)cc1 (stereo not drawn)	90.5% (inactive)
Nc1c(S(=O)(=O)O)cc2c3c(cccc13)C(=O)OC2=O	95.9% (inactive)
O=C(CCN1CCCC1)c1ccc([N+](=O)[O-])cc1	100% (inactive)
O=C1Nc2ccc(F)cc2/C1=C\c1c(-c2ccccc2)nc2ccccn12	51.9% (inactive)
O=Cc1ccc(-c2cn3ccnc3c(-c3ccc4ncn(Cc5ccccc5)c4c3)n2)cc1	50.9% (inactive)
N#C/C(=C\c1ccc(C(F)(F)F)cc1)c1cc2ccccc2[nH]1	92.5% (inactive)
O=C1c2cccc3c(-c4ccc5c(c4)ncn5C4CCCCC4)ccc(c23)C(=O)N1c1nc2ccccc2s1	59.5% (inactive)
Cc1cccc(-c2cn3ccnc3c(-c3ccc4ncn(Cc5ccccc5)c4c3)n2)c1	64.8% (inactive)
CCOC(=O)C1=C(CCl)NC(=O)NC1c1ccc2c(c1)OCO2 (stereo not drawn)	3.53% (active)
CCCN1[C@@H]2CC[C@H]1/C(=C\c1ccc(OC)c(OC)c1)C(=O)/C2=C/c1ccc(OC)c(OC)c1	41.6% (inactive)
COc1ccc(C(=O)C2C(C#N)C(C#N)C3c4ccccc4C=CN23)cc1 (stereo not drawn)	94.5% (inactive)
O=C(C[n+]1cccc2ccccc21)c1ccc(O)c(O)c1	20.8% (inactive)
COc1ccc(C(=O)c2nc3ccccc3n2CC(=O)c2ccc(F)cc2)cc1	56% (inactive)
CC(=O)[C@@H]1CC[C@]2(CO)CC[C@]3(C)[C@H](CC[C@@H]4[C@@]5(C)CCCNC(C)(C)[C@@H]5CC[C@]43C)[C@@H]12	81.5% (inactive)
NS(=O)(=O)c1ccc(CCN2C(=O)C=CC2=O)cc1	99.3% (inactive)
Nc1ccccc1NC(=O)c1ccc(-n2nc(-c3ccccc3)c3ccccc32)cc1	76.7% (inactive)
N#CC1C(C#N)C2c3ccccc3C=CN2C1C(=O)c1ccc(Br)cc1 (stereo not drawn)	95.9% (inactive)
O=C(CNCCN1CCOCC1)N1c2cccc3cccc(c23)N(C(=O)CNCCN2CCOCC2)C1c1cn(-c2ccccc2)nc1-c1cccc([N+](=O)[O-])c1	43.6% (inactive)
C=C(C)[C@@H]1CC[C@]2(C(=O)N[C@H](CO)Cc3ccccc3)CC[C@]3(C)[C@H](CC[C@@H]4[C@@]5(C)CCCNC(C)(C)[C@@H]5CC[C@]43C)[C@@H]12	-82.3% (active)
O=C1c2cccc3c(-c4ccc5c(c4)ncn5C4CCCCC4)ccc(c23)C(=O)N1CCO	98.5% (inactive)
O=C(/C(=C\c1ccc([N+](=O)[O-])cc1)S(=O)Cc1ccc(F)cc1)c1ccc(F)cc1 (stereo not drawn)	2.57% (active)
NNC(=O)c1ccc(-n2nc(-c3ccccc3)c3ccccc32)cc1	57.6% (inactive)

System: HT29 colon
Experiment: as above
Conditions: 10 µM unless noted

Structure (SMILES)	growth
NC(=O)CSSCC(N)=O	105% (inactive)
C=C(C)[C@@H]1CC[C@]2(C(=O)N3CCN(C)CC3)CC[C@]3(C)[C@H](CC[C@@H]4[C@@]5(C)CC[C@H](O)C(C)(C)[C@@H]5CC[C@]43C)[C@@H]12	-90.4% (active)
O=C1Nc2cc(Cl)ccc2/C1=C\c1c(-c2ccc(F)cc2)nc2ccccn12	4.36% (active)
CCc1ccc(-c2cn3ccnc3c(-c3ccc4ncn(Cc5ccccc5)c4c3)n2)cc1	31.2% (inactive)
CCOC(=O)c1cc(C(=O)c2ccc(OC)c(OC)c2)n2ccc(/C=C/c3cc[n+](CC(=O)c4ccc(OC)c(OC)c4)cc3)cc12	95.5% (inactive)
COc1cc(/C=C\c2cc(OC)c(OC)c(OC)c2)cc(NC(=O)/C=C/c2cc(OC)c(OC)c(OC)c2)c1OC	32% (inactive)
CN1C(N2CCN(S(=O)(=O)c3ccccc3)CC2)=NS(=O)(=O)c2ccccc21	104% (inactive)
O=C1Nc2ccccc2/C1=C\c1c(-c2ccc(F)cc2)nc2ccccn12	58.7% (inactive)
OCc1cnc2ccccc2c1NC1CCCCCC1	92.1% (inactive)
Oc1c(Cl)cc(Cl)c(Cl)c1CNCCNCc1c(O)c(Cl)cc(Cl)c1Cl	26.8% (inactive)
CN1[C@@H]2CC[C@H]1/C(=C\c1ccccc1)C(=O)/C2=C/c1ccccc1	10.9% (inactive)
O=C1c2c(c3c4cccc(F)c4[nH]c3c3ccc4ccccc4c23)C(=O)N1O	23.8% (inactive)
CN(C)CCC(=O)c1ccc([N+](=O)[O-])cc1	96.7% (inactive)
Cc1ccc(-c2nc3ccccn3c2/C=C2/C(=O)Nc3cc(Cl)ccc32)cc1	66.5% (inactive)
CC(=O)[C@@H]1CC[C@]2(C(N)=O)CC[C@]3(C)[C@H](CC[C@@H]4[C@@]5(C)CCCNC(C)(C)[C@@H]5CC[C@]43C)[C@@H]12	3.98% (active)
CC(C)N1C(=O)S/C(=C2/SC(=O)N(C(C)C)C2=O)C1=O	102% (inactive)
NS(=O)(=O)c1ccc(CCN2C(=O)C3C(C2=O)C2(Cl)C(Cl)=C(Cl)C3(Cl)C2(Cl)Cl)cc1 (stereo not drawn)	85.8% (inactive)
Nc1c(S(=O)(=O)O)cc2c3c(cccc13)C(=O)OC2=O	106% (inactive)
O=C(CCN1CCCC1)c1ccc([N+](=O)[O-])cc1	101% (inactive)

Structure (SMILES)	growth
O=C1Nc2ccc(F)cc2/C1=C\c1c(-c2ccccc2)nc2ccccn12	52.1% (inactive)
O=Cc1ccc(-c2cn3ccnc3c(-c3ccc4ncn(Cc5ccccc5)c4c3)n2)cc1	82.5% (inactive)
N#C/C(=C\c1ccc(C(F)(F)F)cc1)c1cc2ccccc2[nH]1	99.7% (inactive)
O=C1c2cccc3c(-c4ccc5c(c4)ncn5C4CCCCC4)ccc(c23)C(=O)N1c1nc2ccccc2s1	84% (inactive)
Cc1cccc(-c2cn3ccnc3c(-c3ccc4ncn(Cc5ccccc5)c4c3)n2)c1	58% (inactive)
CCOC(=O)C1=C(CCl)NC(=O)NC1c1ccc2c(c1)OCO2 (stereo not drawn)	6.92% (active)
CCCN1[C@@H]2CC[C@H]1/C(=C\c1ccc(OC)c(OC)c1)C(=O)/C2=C/c1ccc(OC)c(OC)c1	30% (inactive)
COc1ccc(C(=O)C2C(C#N)C(C#N)C3c4ccccc4C=CN23)cc1 (stereo not drawn)	84.4% (inactive)
O=C(C[n+]1cccc2ccccc21)c1ccc(O)c(O)c1	40.7% (inactive)
COc1ccc(C(=O)c2nc3ccccc3n2CC(=O)c2ccc(F)cc2)cc1	55% (inactive)
CC(=O)[C@@H]1CC[C@]2(CO)CC[C@]3(C)[C@H](CC[C@@H]4[C@@]5(C)CCCNC(C)(C)[C@@H]5CC[C@]43C)[C@@H]12	68.1% (inactive)
NS(=O)(=O)c1ccc(CCN2C(=O)C=CC2=O)cc1	97.2% (inactive)
Nc1ccccc1NC(=O)c1ccc(-n2nc(-c3ccccc3)c3ccccc32)cc1	88.4% (inactive)
N#CC1C(C#N)C2c3ccccc3C=CN2C1C(=O)c1ccc(Br)cc1 (stereo not drawn)	86.8% (inactive)
O=C(CNCCN1CCOCC1)N1c2cccc3cccc(c23)N(C(=O)CNCCN2CCOCC2)C1c1cn(-c2ccccc2)nc1-c1cccc([N+](=O)[O-])c1	7.37% (active)
C=C(C)[C@@H]1CC[C@]2(C(=O)N[C@H](CO)Cc3ccccc3)CC[C@]3(C)[C@H](CC[C@@H]4[C@@]5(C)CCCNC(C)(C)[C@@H]5CC[C@]43C)[C@@H]12	-86.1% (active)
O=C1c2cccc3c(-c4ccc5c(c4)ncn5C4CCCCC4)ccc(c23)C(=O)N1CCO	83.6% (inactive)
O=C(/C(=C\c1ccc([N+](=O)[O-])cc1)S(=O)Cc1ccc(F)cc1)c1ccc(F)cc1 (stereo not drawn)	-55% (active)
NNC(=O)c1ccc(-n2nc(-c3ccccc3)c3ccccc32)cc1	103% (inactive)
